NR3A LBD binder = binders of NR3A ligand-binding domain, primary screen, biophysical, differential scanning fluorimetry, uHTS. Glutamate receptor ionotropic, NMDA 3A (GRIN3A) ligand-binding domain. NR3A LBD differential scanning fluorimetry, Tm shift; 0% = protein alone, 100% = glycine-bound protein. Tm shift relative to glycine control, % at 25 µM. 2.5% of 340,000 active. AID 1259313, 2017;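 active means melting temperature shift of at least 10% of the positive control shift, at one fixed dose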
ADAM10 inh = human ADAM10 inhibitors, primary screen, biochemical, QFRET, HTS; Disintegrin and metalloproteinase domain-containing protein 10 (Homo sapiens), O14672; recombinant ADAM10, EDANS/DABCYL FRET peptide cleavage, 3 h; inhibition, % at 7 µM; 0.62% of 370,000 active; AID 720582, 2013;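 active means inhibition above a per-campaign cutoff equal to the mean of compounds falling between control-based bounds plus 3 SD, cut at about 20% in these data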;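 further: 0% = DMSO wells while the 100% control is not disclosed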
ADAM17 inh = ADAM17 inhibitors, primary screen, biochemical, QFRET; Disintegrin and metalloproteinase domain-containing protein 17 (Homo sapiens), P78536; recombinant ADAM17, EDANS/DABCYL FRET peptide cleavage; inhibition, % at 6.95 µM; 0.83% of 370,000 active; AID 720648, 2013;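 active means inhibition above the mean of compounds lying between control limits plus 3 SD, set per campaign, cut at about 8.5% in these data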;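 further: 0% = DMSO-only wells as the low control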
FAS TE block = FAS thioesterase domain inhibitors, primary screen, biochemical, fluorescence intensity, uHTS. Fatty acid synthase (Homo sapiens), P49327. recombinant FAS-TE, OMFH fluorogenic substrate, fluorescence endpoint. inhibition, % at 15 µM. 0.67% of 360,000 active;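 active means compounds whose normalised, plate-corrected inhibition of enzyme fluorescence in the single-dose primary screen is 50% or more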;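 further: 0% = DMSO with enzyme and 100% = substrate without enzyme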
KLK7 zymogen act = proKLK7 zymogen activators, primary screen, biochemical, fluorescence intensity; Kallikrein-7 (Homo sapiens), P49862; purified proKLK7, EDANS-DABCYL substrate fluorescence; 100% is mature enzyme control, 0% vehicle; activation, % at 7 µM; 0.9% of 370,000 active; AID 652039, 2013;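 active means activation above the mean of all tested compounds plus 3 SD, computed per campaign excluding outliers beyond control limits, cut at about 13% in these data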
Target sequence (P49862 whole entry, looked up): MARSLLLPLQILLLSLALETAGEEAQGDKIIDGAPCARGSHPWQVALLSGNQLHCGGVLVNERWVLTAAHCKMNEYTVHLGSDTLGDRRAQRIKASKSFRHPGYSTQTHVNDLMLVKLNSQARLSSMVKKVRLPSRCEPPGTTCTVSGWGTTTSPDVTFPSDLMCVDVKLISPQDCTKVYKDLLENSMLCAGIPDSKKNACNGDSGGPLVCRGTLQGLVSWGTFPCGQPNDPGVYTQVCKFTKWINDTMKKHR
ADAM10 counter = ADAM10 inhibitors, counter-screen for ADAM17 exosite inhibitor project, biochemical, FRET, human ADAM10; shares compounds with ADAM17 inh; recombinant ADAM10, EDANS/DABCYL FRET peptide cleavage, 3 h; inhibition, % at 6.95 µM; 47% of 2,900 active; AID 743256, 2014;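 active means mean inhibition over the triplicate runs exceeds the activity threshold set in the earlier primary screen, cut at about 20% in these data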;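 further: 0% = DMSO wells and 100% = marimastat wells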
ADAM17 confirm = ADAM17 inhibitors, hit retest, confirmation, biochemical, QFRET peptide cleavage | shares compounds with ADAM17 inh | inhibition, % at 6.95 µM | recombinant ADAM17, EDANS/DABCYL QFRET peptide cleavage | 65% of 2,900 active;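 active means mean inhibition across replicates above the hit cutoff set in the primary screen, cut at about 8.5% in these data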;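 further: 0% = DMSO wells and 100% = marimastat wells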
The depositor's hits bear a star; nt = no result shown. In the library only some 4.6% were active in any assay of this set; here they are far more common.

SMILES	NR3A LBD binder	ADAM10 inh	ADAM17 inh	FAS TE block	KLK7 zymogen act	ADAM10 counter	ADAM17 confirm
COc1cc2cc(Oc3ccc4ccc(=O)oc4c3)c(=O)oc2cc1OC(C)=O	-3	-27	-6	-6	9	nt	nt
CC1CCN(C(=O)COC(=O)COc2ccccc2C#N)CC1	1	-13	-4	-8	1	nt	nt
COc1cc2c(cc1OC)CN(C(=O)CSc1nc(C)cc(C)c1C#N)CC2	-2	-51	-23	9	7	nt	nt
O=C(OCc1cnc(Cl)s1)c1cccc(Cl)c1Cl	4	7	9.0*	16	-1	19	12*
COC(=O)[C@@H](CC(C)C)CP(=O)(OC)[C@@H](C)NC(=O)OCc1ccccc1 (stereo not given in full)	nt	-1	-4	nt	0	nt	nt
Cc1ccc(S(=O)(=O)Nc2ccccc2CNc2ccccn2)cc1	-7	14	8.8*	21	0	18	10*
CCn1c(SCC(=O)Nc2ccc(NC(=O)c3ccco3)cc2)nnc1-c1cccs1	-21	9	8.8*	-5	100*	10	4
Cc1ccc(N(C)S(=O)(=O)c2cccc(C(=O)N3CCN(Cc4ccccc4)CC3)c2)cc1	2	16	9.3*	11	1	12	6
CCOc1ccc(NC(=S)Nc2ccc(F)cc2)cc1	-8	-2	-3	-4	0	nt	nt
Cc1ccc(-c2cc(C(=O)NN=Cc3cccc(OCc4ccccc4)c3)[nH]n2)cc1C	nt	7	11*	nt	3	15	12*
C=CC[C@@H](CC(=O)N[C@H](CO)Cc1ccccc1)C(=O)N[C@H](COC(=O)[C@@H](CC=C)CC(=O)OC(C)(C)C)Cc1ccccc1	-1	10	9.6*	8	1	19	8
Cc1cccc(C(=O)N(CCc2ccccc2)Cc2ccccc2)c1[N+](=O)[O-]	-2	14	8.8*	26	0	28*	13*
Cc1ccc([C@H]2C[C@@H](O)[C@H](n3cc(-c4ccc(F)cc4)nn3)CN2C(=O)C2CCCCC2)cc1	nt	12	10*	19	1	29*	15*
Cc1cccc(Nc2nc(N)nc(N)c2N=O)c1	-1	-4	2	-3	0	nt	nt
O=C(COc1ccc(Cl)cc1Cl)NCCCCc1ccccc1	-1	17	18*	31	0	31*	13*
CSc1ccc(C(O)c2ncc(-c3cccc(OCc4ccccc4)c3)[nH]2)cc1 (stereo not given)	nt	19	9.3*	13	-1	23*	11*
Cc1ccccc1NC(=S)NC(NC(=O)COc1ccccc1)C(Cl)(Cl)Cl (stereo not given)	-5	0	-4	4	-1	nt	nt
O=C(CSc1nc2ccc(NC(=O)c3ccccc3C(=O)O)cc2s1)Nc1ccc(F)c([N+](=O)[O-])c1	18*	19	9.3*	15	-1	-2	2
O=[N+]([O-])c1ccc(N/N=C/c2c[nH]c3ccccc23)cc1	30*	17	9.6*	24	4	17	8
C=CC[C@@H](CC(=O)N[C@@H](CO)Cc1ccccc1)C(=O)N[C@H](COC(=O)[C@H](CC=C)CC(=O)OC(C)(C)C)Cc1c[nH]c2ccccc12	-6	18	9.9*	15	1	44*	23*
COC(=O)C12C=C3CC(c4ccc(C(F)(F)F)cc4)=C3C(=O)N1Cc1[nH]c3ccccc3c1C2 (stereo not given)	nt	-49	-12	nt	-1	nt	nt
CC(C)n1c(O)c(N=NC(=O)CNC(=O)Cc2ccc(Cl)cc2)c2ccccc21	1	6	3	16	0	nt	nt

Assay outcomes: PubChem, several laboratories
